Assay results: PubChem BioAssay (Tox21)
Inconclusive results are not listed. Activity calls are given as the source filed them. Unless noted, calls follow the shape of the full dose curve.

Experiments:
[1] = Nuclear factor erythroid 2-related factor 2/antioxidant responsive element (Nrf2/ARE) small molecule agonists: qHTS cell viability counter screen in human keratinocytes (AID 1919968; active = well fitted curve in the direction sought with a large enough effect in the repeat runs; an effect the other way counts as inactive or inconclusive; also: nearly all actives have a fitted effect of over 55% in size)
Procedure, shortened: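 Cytotoxicity was multiplexed with the Nrf2/ARE luciferase assay in the same wells. Stably transfected HaCaT keratinocytes were treated with test compounds for 23 h at 37 C. Cell viability was then measured by CellTiter-Fluor fluorescence.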

[2] = Nuclear factor erythroid 2-related factor 2/antioxidant responsive element (Nrf2/ARE) small molecule agonists: luciferase reporter gene qHTS assay in human keratinocytes (AID 1919969); also: nearly all actives have a fitted effect of over 35% in size; also: potency is read from the fitted curve at half-maximal effect
[3] = target: Gonadotropin-releasing hormone receptor (Homo sapiens) (UniProt P30968); assay: Human gonadotropin-releasing hormone receptor (GnRHR) small molecule agonists, calcium flux assay in GnRHR-HEK293 cells (AID 1920063); also: nearly all actives have a fitted effect of over 35% in size
Procedure, shortened: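 Agonist activity was measured as intracellular calcium flux in HEK293 cells engineered to stably express human GnRHR. After dye loading for 1 hour at 37 C, compounds in DMSO were added and fluorescence was followed for 3 minutes.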

[4] = target: KiSS-1 receptor (Homo sapiens) (UniProt Q969F8); assay: Human kisspeptin (KISS1R) small molecule agonists, calcium flux assay in KISS1R-HEK293 cells (AID 1920064; active = well fitted curve in the direction sought with a large enough effect in the repeat runs; an effect the other way counts as inactive or inconclusive)
Procedure, shortened: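 Agonist activity is monitored as intracellular calcium rise in engineered HEK293 cells carrying human KISS1R. Cells are dye-loaded for 1 h at 37 C before compound addition, and fluorescence is recorded for 3 min.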

[5] = G protein-coupled receptor (GPCR) small molecule agonists, calcium flux assay: HEK293 wild type cell line counter screen (AID 1920065)
Procedure, shortened: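 Seed cells, incubate 18 h (37 C, 5% CO2); add calcium dye, 1 h at 37 C; pin-transfer compounds, ATP control or DMSO; read fluorescence 480/540 nm each second for 3 min.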

[6] = p53 small molecule agonists, cell-based qHTS assay with human liver microsomes: qHTS cell viability counter screen (AID 1963579); also: nearly all actives have a fitted effect of over 45% in size
Procedure, shortened: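 Metabolically activated exposure: compounds, human liver microsomes and NADPH (0.5 mg/mL final apiece) were added to p53RE-bla cells seeded 5 h earlier, left 16 h at 37 C, and then assessed for viability by CellTiter-Glo luminescence.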

[7] = p53 small molecule agonists, cell-based qHTS assay with rat liver microsomes: qHTS cell viability counter screen (AID 1963580); also: nearly all actives have a fitted effect of over 45% in size
Procedure, shortened: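 Counter screen for cytotoxicity under metabolic activation: rat liver microsomes and NADPH, 0.5 mg/mL final each, added with compounds to p53RE-bla HCT-116 cells; 16 h at 37 C, then ATP luminescence read.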

[8] = p53 small molecule agonists, cell-based qHTS assay: qHTS cell viability counter screen (AID 1963581); also: nearly all actives have a fitted effect of over 45% in size
Procedure, shortened: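 Viability was counter-screened in parallel with the p53 agonist reporter by measuring intracellular ATP luminescence in the same HCT-116 p53RE-bla wells after 16 h compound treatment at 37 C.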

[9] = target: 5-hydroxytryptamine receptor 2A (Homo sapiens) (UniProt P28223); assay: 5-hydroxytryptamine receptor 2A (HTR2A) small molecule agonists, cell-based qHTS assay (AID 1963587); also: nearly all actives have a fitted effect of over 30% in size
Procedure, shortened: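 HTR2A-CHO cells, plated 18 h at 37 C/5% CO2, dye-loaded 1 h at 37 C; compounds in DMSO added by pin tool (agonist mode). Intracellular calcium flux read as kinetic fluorescence on FDSS over 2 min at 1 s intervals.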

[10] = target: Muscarinic acetylcholine receptor M1 (Homo sapiens) (UniProt P11229); assay: Cholinergic receptor muscarinic 1 (CHRM1) small molecule agonists, cell-based qHTS assay (AID 1963589); also: nearly all actives have a fitted effect of over 35% in size
Procedure, shortened: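 Cells were plated and incubated 18 h at 37 C/5% CO2, loaded with calcium dye for 1 h at 37 C, then treated with compounds in DMSO. Fluorescence was recorded kinetically at 1 sec intervals.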

[11] = cAMP Responsive Elements (CRE) small molecule agonists, cell-based qHTS assay (AID 1963590)
Procedure, shortened: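 Cells carrying a CRE-driven beta-lactamase reporter (HEK 293T) are seeded, incubated overnight (18 h), and treated with test compounds for 3 h at 37 C; reporter activity is then detected with a FRET substrate after 2 h at room temperature.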

[12] = target: Beta-2 adrenergic receptor (Homo sapiens) (UniProt P07550); assay: Adrenergic beta2 receptor (ADRB2) small molecule antagonists, cell-based qHTS assay (AID 1963592); also: series mostly up to about 92 µM; nearly all actives have a fitted effect of over 50% in size
Procedure, shortened: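 Assay format: CHO-ADRB2 cells, 18-20hr seeding at 37C/5% CO2, then compound plus 1nM isoproterenol agonist mix for 0.5hr RT. Homogeneous time-resolved fluorescence cAMP detection after 1hr, expressed as 665/615 nm ratio.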

[13] = target: D(2) dopamine receptor (Homo sapiens) (UniProt P14416); assay: Dopamine D2 receptor (DRD2) small molecule agonists, cell-based qHTS assay (AID 1963594); also: nearly all actives have a fitted effect of over 35% in size
Procedure, shortened: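 HEK293 cells stably expressing DRD2 were cultured 24 h at 37 C, then given Ro20-1724 (0.1 mM final) and compounds for 10 min at room temperature. NKH477 (200nM) was then added for 30 min. cAMP was read by HTRF.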

[14] = target: D(2) dopamine receptor (Homo sapiens) (UniProt P14416); assay: Dopamine D2 receptor (DRD2) small molecule antagonists, cell-based qHTS assay (AID 1963595; active = well fitted inhibition curve with a large enough effect in the signal ratio in the repeat runs, with a control signal flat; the % refers to the signal ratio)
Procedure, shortened: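 Cells were plated and grown for 24 h at 37 °C. Ro20-1724 (0.1 mM final) went in first, then compound for 10 min. NKH477 (200 nM) with quinpirole (12 nM) followed for 30 min at RT, then HTRF detection reagents for 1 h.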

[15] = target: Muscarinic acetylcholine receptor M1 (Homo sapiens) (UniProt P11229); assay: Cholinergic receptor muscarinic 1 (CHRM1) small molecule antagonists, cell-based qHTS assay (AID 1963588); also: nearly all actives have a fitted effect of over 40% in size
Procedure, shortened: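 Compounds were tested at 15 concentrations in three independent runs. Dye-loaded CHRM1-CHO cells were exposed 5 min at room temperature before stimulation by acetylcholine added at 50nM. Intracellular calcium was read kinetically on FDSS for 3 min.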

[16] = cAMP Responsive Elements (CRE) small molecule antagonists, cell-based qHTS assay (AID 1963591; active = well fitted inhibition curve with a large enough effect in the signal ratio in the repeat runs, not every such curve was filed as active; the % refers to the signal ratio)
Procedure, shortened: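 Cells (CRE-bla HEK 293T, DMEM with 10% dialyzed FBS and 25 mM HEPES) are seeded and incubated 18 h. Compounds are added with NKH477 agonist at 0.25 uM final for 3 h, then FRET substrate for 2 h.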

[17] = target: Beta-2 adrenergic receptor (Homo sapiens) (UniProt P07550); assay: Adrenergic beta2 receptor (ADRB2) small molecule agonists, cell-based qHTS assay (AID 1963593);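 also: CHO cells stably overexpressing human ADRB2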
Procedure, shortened: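 CHO cells stably over-expressing ADRB2 were plated overnight at 37C, then dosed with compounds plus a stimulation mix containing 100uM IBMX and 25uM Ro-20-1724 for 0.5hr at room temperature. cAMP was measured by HTRF competition, 1hr.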
% is scaled to controls: 0 for no effect and ±100 for the full control effect.

Chain of D(2) dopamine receptor (Homo sapiens) (P14416 whole entry, looked up): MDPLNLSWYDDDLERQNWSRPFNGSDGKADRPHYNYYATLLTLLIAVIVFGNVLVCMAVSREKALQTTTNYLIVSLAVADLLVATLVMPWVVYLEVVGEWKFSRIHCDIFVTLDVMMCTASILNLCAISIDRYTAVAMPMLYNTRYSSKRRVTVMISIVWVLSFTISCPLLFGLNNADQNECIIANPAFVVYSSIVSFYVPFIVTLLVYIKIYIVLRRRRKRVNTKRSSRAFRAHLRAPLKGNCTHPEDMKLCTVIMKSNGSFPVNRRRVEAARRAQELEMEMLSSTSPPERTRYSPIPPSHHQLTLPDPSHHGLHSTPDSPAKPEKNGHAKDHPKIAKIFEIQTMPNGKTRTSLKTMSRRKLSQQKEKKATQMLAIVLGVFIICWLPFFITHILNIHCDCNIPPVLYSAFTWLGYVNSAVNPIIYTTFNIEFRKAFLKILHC
Chain of Muscarinic acetylcholine receptor M1 (Homo sapiens) (P11229 whole entry, looked up): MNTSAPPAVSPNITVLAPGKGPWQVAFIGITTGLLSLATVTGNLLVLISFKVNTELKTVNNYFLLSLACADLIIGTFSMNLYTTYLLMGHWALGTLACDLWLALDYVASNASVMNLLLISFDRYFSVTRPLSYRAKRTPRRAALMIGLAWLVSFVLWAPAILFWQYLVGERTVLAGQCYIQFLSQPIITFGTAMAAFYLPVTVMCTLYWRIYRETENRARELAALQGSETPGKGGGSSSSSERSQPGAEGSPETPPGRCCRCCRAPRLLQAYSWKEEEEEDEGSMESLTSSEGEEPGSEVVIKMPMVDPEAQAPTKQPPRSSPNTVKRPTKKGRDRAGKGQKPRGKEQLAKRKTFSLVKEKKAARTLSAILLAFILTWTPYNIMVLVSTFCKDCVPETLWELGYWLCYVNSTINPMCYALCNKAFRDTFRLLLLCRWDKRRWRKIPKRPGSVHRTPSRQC
Chain of KiSS-1 receptor (Homo sapiens) (Q969F8 whole entry, looked up): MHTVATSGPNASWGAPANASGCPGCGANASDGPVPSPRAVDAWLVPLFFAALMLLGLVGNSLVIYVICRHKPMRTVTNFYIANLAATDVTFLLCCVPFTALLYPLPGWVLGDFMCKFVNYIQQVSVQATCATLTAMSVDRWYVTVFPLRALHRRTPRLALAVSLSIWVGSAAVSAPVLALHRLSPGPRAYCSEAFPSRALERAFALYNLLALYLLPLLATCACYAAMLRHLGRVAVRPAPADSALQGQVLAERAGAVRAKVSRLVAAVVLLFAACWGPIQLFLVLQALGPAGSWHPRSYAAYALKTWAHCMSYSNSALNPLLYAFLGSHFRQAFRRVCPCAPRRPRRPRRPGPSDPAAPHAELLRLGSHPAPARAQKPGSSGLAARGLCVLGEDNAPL
Chain of 5-hydroxytryptamine receptor 2A (Homo sapiens) (P28223 whole entry, looked up): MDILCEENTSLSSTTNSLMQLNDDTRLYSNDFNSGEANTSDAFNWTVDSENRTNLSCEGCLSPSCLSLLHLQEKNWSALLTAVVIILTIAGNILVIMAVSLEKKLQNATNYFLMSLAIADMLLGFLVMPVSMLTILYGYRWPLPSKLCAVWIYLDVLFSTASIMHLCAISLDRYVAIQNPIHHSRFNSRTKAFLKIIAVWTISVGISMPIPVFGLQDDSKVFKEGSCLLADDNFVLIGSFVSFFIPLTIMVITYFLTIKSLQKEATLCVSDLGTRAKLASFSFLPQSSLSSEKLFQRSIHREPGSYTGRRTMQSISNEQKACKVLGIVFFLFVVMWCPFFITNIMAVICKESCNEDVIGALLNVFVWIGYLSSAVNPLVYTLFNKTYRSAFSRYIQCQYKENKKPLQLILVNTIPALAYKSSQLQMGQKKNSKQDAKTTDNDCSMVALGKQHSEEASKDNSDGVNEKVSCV
Chain of Beta-2 adrenergic receptor (Homo sapiens) (P07550 whole entry, looked up): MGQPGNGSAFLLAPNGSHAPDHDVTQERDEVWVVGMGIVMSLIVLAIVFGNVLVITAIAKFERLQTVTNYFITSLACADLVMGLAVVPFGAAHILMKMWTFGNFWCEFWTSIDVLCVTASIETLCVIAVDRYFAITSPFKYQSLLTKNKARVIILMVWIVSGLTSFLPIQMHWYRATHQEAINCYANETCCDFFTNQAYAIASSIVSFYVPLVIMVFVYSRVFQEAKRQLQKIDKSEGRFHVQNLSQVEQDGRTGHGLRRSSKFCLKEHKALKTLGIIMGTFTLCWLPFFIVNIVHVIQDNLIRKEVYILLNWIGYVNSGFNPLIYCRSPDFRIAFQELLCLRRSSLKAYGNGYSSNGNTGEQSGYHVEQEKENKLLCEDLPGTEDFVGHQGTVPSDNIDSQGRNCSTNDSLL
Chain of Gonadotropin-releasing hormone receptor (Homo sapiens) (P30968 whole entry, looked up): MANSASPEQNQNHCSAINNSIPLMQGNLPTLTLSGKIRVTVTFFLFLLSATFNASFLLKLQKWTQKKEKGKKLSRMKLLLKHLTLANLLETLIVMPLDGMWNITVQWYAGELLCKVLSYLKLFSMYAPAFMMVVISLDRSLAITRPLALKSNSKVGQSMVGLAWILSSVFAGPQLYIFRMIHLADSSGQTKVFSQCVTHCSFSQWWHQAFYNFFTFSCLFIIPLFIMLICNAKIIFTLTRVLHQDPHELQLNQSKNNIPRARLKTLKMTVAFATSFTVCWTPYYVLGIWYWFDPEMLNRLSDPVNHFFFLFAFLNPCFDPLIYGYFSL

Clc1cccc(C(c2ccc3nc[nH]c3c2)n2ccnc2)c1 (stereo unspecified)
inactive: Potency [1] | Potency [2] | Potency [3] | Potency [4] | Potency [5] | Potency [6] | Potency [7] | Potency [8] | Potency [9] | Potency [10] | Potency [11] | Potency [12] | Potency [13] | Potency [14]

CN(C)C(=O)Nc1ccccc1
inactive: Potency [1] | Potency [2] | Potency [3] | Potency [4] | Potency [5] | Potency [6] | Potency [7] | Potency [8] | Potency [15] | Potency [10] | Potency [11] | Potency [16] | Potency [12] | Potency [13] | Potency [14]

CC(=O)OCC(=O)[C@@]1(O)CC[C@H]2[C@@H]3CCC4=CC(=O)CC[C@]4(C)[C@H]3C(=O)C[C@@]21C
inactive: Potency [1] | Potency [2] | Potency [3] | Potency [4] | Potency [5] | Potency [6] | Potency [7] | Potency [8] | Potency [11] | Potency [16] | Potency [13] | Potency [14]

CCC(C)OC(C)CC (stereo unspecified)
inactive: Potency [1] | Potency [2] | Potency [3] | Potency [4] | Potency [5] | Potency [6] | Potency [7] | Potency [8] | Potency [15] | Potency [10] | Potency [11] | Potency [16] | Potency [12] | Potency [17] | Potency [13]

CC(C)(CO)C(O)C(=O)NCCCO (stereo unspecified)
inactive: Potency [1] | Potency [2] | Potency [3] | Potency [4] | Potency [5] | Potency [6] | Potency [7] | Potency [8] | Potency [11] | Potency [16] | Potency [12] | Potency [13] | Potency [14]

COc1ccnc(CS(=O)c2nc3cc(OC(F)F)ccc3[nH]2)c1OC (stereo unspecified)
inactive: Potency [1] | Potency [2] | Potency [3] | Potency [4] | Potency [5] | Potency [6] | Potency [7] | Potency [8] | Potency [11] | Potency [12] | Potency [17] | Potency [13]

O=c1oc2cc(O)ccc2c2oc3cc(O)ccc3c12
inactive: Potency [1] | Potency [3] | Potency [4] | Potency [5] | Potency [6] | Potency [7] | Potency [8] | Potency [9] | Potency [15] | Potency [10] | Potency [14]
active: Potency [2] 29.4 µM

NC(N)=NCCC[C@H](N)C(=O)O
inactive: activity change, negative = cytotoxicity [1] -4.64% [at 8.39 µM] | activity, positive = activation [2] -5.37% [at 8.39 µM] | activity change [3] 0.97% [at 5.22 µM, hits give high values] | activation [4] -0.0198% [at 6.97 µM] | activation [5] 2.23% [at 5.23 µM] | activity change, negative = cytotoxicity [6] -0.294% [at 5.99 µM] | activity change, negative = cytotoxicity [7] 1.88% [at 5.99 µM] | activity change, negative = cytotoxicity [8] -8.01% [at 5.99 µM] | activation [9] 2.81% [at 7.02 µM] | activity, negative = inhibition [15] -1.41% [at 5.58 µM] | activation [11] 4.27% [at 8.39 µM] | activity change, negative = inhibition [16] -3.28% [at 8.39 µM] | activity change, negative = inhibition [12] 0.0181% [at 8.39 µM] | activation [13] -13.5% [at 8.39 µM] | activity change, negative = inhibition [14] 5.33% [at 8.38 µM]

S=C(S)NCCNC(=S)S
inactive: Potency [1] | Potency [2] | Potency [3] | Potency [4] | Potency [5] | Potency [6] | Potency [7] | Potency [8] | Potency [9] | Potency [15] | Potency [10] | Potency [12] | Potency [17] | Potency [13] | Potency [14]

Cc1onc(-c2ccccc2)c1-c1ccc(S(N)(=O)=O)cc1
inactive: Potency [1] | Potency [2] | Potency [3] | Potency [4] | Potency [5] | Potency [6] | Potency [7] | Potency [8] | Potency [11] | Potency [16] | Potency [12] | Potency [17] | Potency [13] | Potency [14]

O=C1NCC2(CCN(CCc3ccccc3)CC2)O1
inactive: Potency [1] | Potency [2] | Potency [3] | Potency [4] | Potency [5] | Potency [6] | Potency [7] | Potency [8] | Potency [9] | Potency [10] | Potency [11] | Potency [16] | Potency [12] | Potency [13] | Potency [14]

Cc1onc(-c2ccccc2Cl)c1C(=O)N[C@@H]1C(=O)N2[C@@H]1SC(C)(C)[C@@H]2C(=O)O
inactive: Potency [1] | Potency [2] | Potency [3] | Potency [4] | Potency [5] | Potency [6] | Potency [7] | Potency [8] | Potency [11] | Potency [16] | Potency [12] | Potency [17] | Potency [13] | Potency [14]

CC(CN(CCN(CC(C)OCCO)CC(C)OCCO)CC(C)OCCO)OCCO (stereo unspecified)
inactive: Potency [1] | Potency [2] | Potency [3] | Potency [4] | Potency [5] | Potency [6] | Potency [7] | Potency [8] | Potency [10] | Potency [11] | Potency [12] | Potency [17] | Potency [14]

CN1CC(=O)N2[C@H](c3ccc4c(c3)OCO4)c3[nH]c4ccccc4c3C[C@@H]2C1=O
inactive: Potency [1] | Potency [2] | Potency [3] | Potency [4] | Potency [5] | Potency [6] | Potency [7] | Potency [8] | Potency [9] | Potency [15] | Potency [11] | Potency [16] | Potency [12] | Potency [17] | Potency [14]

Cn1c(=O)c2c(ncn2CC2OCCO2)n(C)c1=O
inactive: Potency [1] | Potency [2] | Potency [3] | Potency [4] | Potency [5] | Potency [6] | Potency [7] | Potency [8] | Potency [11] | Potency [16] | Potency [12] | Potency [17] | Potency [13] | Potency [14]

CC(CC(=O)Cl)CC(C)(C)C (stereo unspecified)
inactive: Potency [1] | Potency [2] | Potency [3] | Potency [4] | Potency [5] | Potency [6] | Potency [7] | Potency [8] | Potency [9] | Potency [15] | Potency [10] | Potency [16] | Potency [12] | Potency [13] | Potency [14]

CC(=O)OCC(=O)[C@H]1CC[C@H]2[C@@H]3CCC4=CC(=O)CC[C@]4(C)[C@H]3CC[C@]12C
inactive: Potency [1] | Potency [2] | Potency [3] | Potency [4] | Potency [5] | Potency [6] | Potency [7] | Potency [8] | Potency [9] | Potency [10] | Potency [12] | Potency [13] | Potency [14]
